Data: ChEMBL document CHEMBL3988442, “University of Dundee, Small-Polar-MMV Screening Library” (2021)
For some of these results: Results with a measured potency or affinity are listed apart.

What was measured:
Set-up in all cases: scale not given: direction of the effect not stated beside the values
[1] = biological target: Protein translocase subunit SecA (Escherichia coli (strain K12)) (UniProt P10408); experiment: Assay to Identify E. coli SecA ATPase Inhibitors; type: functional; settings: 30 µM
[2] = biological target: T1, Ubiquitin-activating enzyme e1, putative (Leishmania donovani (strain BPK282A1)) (UniProt E9BSI1); experiment: Leishmania donovani Ubiquitin Activating Enzyme (LdE1); type: functional; settings: 30 µM
T1 sequence (whole entry): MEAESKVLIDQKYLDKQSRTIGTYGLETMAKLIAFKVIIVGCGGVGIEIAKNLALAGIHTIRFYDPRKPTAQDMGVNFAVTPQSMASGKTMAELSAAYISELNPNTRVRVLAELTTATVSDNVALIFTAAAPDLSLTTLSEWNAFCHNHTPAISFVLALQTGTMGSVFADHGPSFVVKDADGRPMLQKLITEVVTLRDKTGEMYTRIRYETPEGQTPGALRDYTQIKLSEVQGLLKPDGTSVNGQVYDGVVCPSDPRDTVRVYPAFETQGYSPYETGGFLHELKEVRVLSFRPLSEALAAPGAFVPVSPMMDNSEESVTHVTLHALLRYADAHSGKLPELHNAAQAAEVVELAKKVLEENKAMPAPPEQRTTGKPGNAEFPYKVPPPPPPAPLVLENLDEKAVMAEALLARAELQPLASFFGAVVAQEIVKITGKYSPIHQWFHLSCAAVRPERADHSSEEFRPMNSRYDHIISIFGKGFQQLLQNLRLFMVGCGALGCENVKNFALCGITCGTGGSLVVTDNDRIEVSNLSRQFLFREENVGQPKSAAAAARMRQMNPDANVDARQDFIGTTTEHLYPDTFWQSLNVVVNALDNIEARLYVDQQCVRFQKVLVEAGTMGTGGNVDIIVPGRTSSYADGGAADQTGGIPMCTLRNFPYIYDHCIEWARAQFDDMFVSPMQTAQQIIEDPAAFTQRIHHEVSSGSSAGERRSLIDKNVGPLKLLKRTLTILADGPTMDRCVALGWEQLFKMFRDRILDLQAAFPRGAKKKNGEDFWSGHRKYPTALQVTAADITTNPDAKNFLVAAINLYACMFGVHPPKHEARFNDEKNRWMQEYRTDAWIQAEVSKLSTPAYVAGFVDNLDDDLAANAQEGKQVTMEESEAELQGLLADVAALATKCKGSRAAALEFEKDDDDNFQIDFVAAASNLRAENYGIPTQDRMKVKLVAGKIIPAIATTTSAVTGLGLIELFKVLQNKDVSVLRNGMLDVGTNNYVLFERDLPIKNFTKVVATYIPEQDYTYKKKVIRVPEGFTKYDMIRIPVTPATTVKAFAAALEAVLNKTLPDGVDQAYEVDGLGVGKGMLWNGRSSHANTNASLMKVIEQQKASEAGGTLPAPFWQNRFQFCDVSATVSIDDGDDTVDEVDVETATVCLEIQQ

[3] = biological target: AMP-activated protein kinase, AMPK (Homo sapiens) (UniProt P54646+O43741+P54619+Q9UGJ0+Q9Y478+Q13131+Q9UGI9); experiment: AMP-dependent Kinase enzyme assay. An in vitro enzyme assay that detects ADP turnover that is directly proportional to AMPK activity. This uses naive AMPK that is activated during the assay with MK-8722; type: functional; settings: 30 µM
[4] = biological target: Sialic acid-binding Ig-like lectin 9 (Homo sapiens) (UniProt Q9Y336); experiment: Hs-Siglec9 ALPHAscreen SOP 20170721; settings: 10 µM
[5] = tested on: Trypanosoma cruzi; experiment: Trypanosoma cruzi phosphomannomutase and mannose-1-phosphate guanylyltransferase assay; type: functional; settings: 10 µM
[6] = biological target: T2, Arginase-2, mitochondrial (Homo sapiens) (UniProt P78540); experiment: in vitro enzyme assay to detect the production of urea directly proportional to the activity of Arginase II; type: functional; settings: 33.3 µM; also: in the data most compounds retested in dose-response had high values
T2 sequence (whole entry): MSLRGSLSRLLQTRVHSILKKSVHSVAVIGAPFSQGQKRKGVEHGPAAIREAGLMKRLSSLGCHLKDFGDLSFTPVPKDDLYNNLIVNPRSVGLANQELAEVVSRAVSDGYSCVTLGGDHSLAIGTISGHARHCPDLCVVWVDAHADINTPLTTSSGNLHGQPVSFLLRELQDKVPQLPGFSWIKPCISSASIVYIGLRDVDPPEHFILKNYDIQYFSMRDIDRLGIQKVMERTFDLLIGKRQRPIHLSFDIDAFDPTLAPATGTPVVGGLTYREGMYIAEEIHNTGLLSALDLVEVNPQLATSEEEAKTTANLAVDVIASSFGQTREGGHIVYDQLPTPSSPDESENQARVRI

[7] = biological target: T3, Proteasome subunit beta (Trypanosoma cruzi) (UniProt O96673); experiment: Trypanosoma cruzi proteasome chymotrypsin-like activity (TcProtChymo) assay.; also: in the data most compounds retested in dose-response had high values; type: functional; settings: 9.37 µM
T3 sequence (whole entry): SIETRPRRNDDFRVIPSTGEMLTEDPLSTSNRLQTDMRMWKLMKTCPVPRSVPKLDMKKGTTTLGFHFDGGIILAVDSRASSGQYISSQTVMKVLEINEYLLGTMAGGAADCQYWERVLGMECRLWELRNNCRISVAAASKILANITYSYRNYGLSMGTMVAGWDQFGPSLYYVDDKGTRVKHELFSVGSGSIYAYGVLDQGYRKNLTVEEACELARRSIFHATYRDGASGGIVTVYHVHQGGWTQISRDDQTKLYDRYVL

[8] = species on record: Homo sapiens; experiment: To identify inhibition of the IFN signalling (Jak-Stat) pathway via expression of an eGFP reporter gene under the control of an IFN-stimulated response element (ISRE) containing MxA promoter.; type: functional; settings: 30 µM
[9] = biological target: T4, Tyrosyl-tRNA synthetase, putative (Trypanosoma cruzi (strain CL Brener)) (UniProt Q4DSP6); experiment: Trypanosoma cruzi tyrosyl tRNA synthetase (TcYRS) _High Tyrosine SOP; type: functional; settings: 30 µM; also: in the data most compounds retested in dose-response had high values
T4 sequence (whole entry): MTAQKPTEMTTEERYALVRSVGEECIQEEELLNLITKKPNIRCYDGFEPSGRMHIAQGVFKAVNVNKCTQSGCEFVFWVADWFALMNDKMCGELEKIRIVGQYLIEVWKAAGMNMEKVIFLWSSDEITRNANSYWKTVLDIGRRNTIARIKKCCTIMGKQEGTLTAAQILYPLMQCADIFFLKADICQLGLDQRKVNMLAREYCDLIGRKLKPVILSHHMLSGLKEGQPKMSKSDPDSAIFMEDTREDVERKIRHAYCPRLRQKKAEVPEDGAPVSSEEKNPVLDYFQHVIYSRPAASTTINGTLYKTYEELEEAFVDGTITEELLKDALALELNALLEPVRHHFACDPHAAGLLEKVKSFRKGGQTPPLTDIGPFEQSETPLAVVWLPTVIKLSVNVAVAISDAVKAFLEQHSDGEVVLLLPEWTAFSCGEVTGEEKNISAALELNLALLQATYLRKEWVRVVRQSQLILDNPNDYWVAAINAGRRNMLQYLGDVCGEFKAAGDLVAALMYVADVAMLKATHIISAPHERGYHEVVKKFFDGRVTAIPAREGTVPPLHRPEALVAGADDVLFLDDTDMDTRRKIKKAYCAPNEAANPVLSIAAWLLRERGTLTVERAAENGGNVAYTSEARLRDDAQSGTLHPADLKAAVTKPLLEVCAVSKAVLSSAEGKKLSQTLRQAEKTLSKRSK

[10] = biological target: T4, Tyrosyl-tRNA synthetase, putative (Trypanosoma cruzi (strain CL Brener)); experiment: Trypanosoma cruzi tyrosyl tRNA synthetase (TcYRS) SOP; type: functional; settings: 30 µM
[11] = biological target: Chromo domain-containing protein 1 (Saccharomyces cerevisiae (strain ATCC 204508 / S288c) (Baker's yeast)) (UniProt P32657); experiment: ScCHD-1 Enzyme Inhibition Assay; type: functional; settings: 30 µM; also: in the data most compounds retested in dose-response had high values
Sequence of Chromo domain-containing protein 1 (Saccharomyces cerevisiae (strain ATCC 204508 / S288c) (Baker's yeast)) (P32657 whole entry, the tested form may be a part): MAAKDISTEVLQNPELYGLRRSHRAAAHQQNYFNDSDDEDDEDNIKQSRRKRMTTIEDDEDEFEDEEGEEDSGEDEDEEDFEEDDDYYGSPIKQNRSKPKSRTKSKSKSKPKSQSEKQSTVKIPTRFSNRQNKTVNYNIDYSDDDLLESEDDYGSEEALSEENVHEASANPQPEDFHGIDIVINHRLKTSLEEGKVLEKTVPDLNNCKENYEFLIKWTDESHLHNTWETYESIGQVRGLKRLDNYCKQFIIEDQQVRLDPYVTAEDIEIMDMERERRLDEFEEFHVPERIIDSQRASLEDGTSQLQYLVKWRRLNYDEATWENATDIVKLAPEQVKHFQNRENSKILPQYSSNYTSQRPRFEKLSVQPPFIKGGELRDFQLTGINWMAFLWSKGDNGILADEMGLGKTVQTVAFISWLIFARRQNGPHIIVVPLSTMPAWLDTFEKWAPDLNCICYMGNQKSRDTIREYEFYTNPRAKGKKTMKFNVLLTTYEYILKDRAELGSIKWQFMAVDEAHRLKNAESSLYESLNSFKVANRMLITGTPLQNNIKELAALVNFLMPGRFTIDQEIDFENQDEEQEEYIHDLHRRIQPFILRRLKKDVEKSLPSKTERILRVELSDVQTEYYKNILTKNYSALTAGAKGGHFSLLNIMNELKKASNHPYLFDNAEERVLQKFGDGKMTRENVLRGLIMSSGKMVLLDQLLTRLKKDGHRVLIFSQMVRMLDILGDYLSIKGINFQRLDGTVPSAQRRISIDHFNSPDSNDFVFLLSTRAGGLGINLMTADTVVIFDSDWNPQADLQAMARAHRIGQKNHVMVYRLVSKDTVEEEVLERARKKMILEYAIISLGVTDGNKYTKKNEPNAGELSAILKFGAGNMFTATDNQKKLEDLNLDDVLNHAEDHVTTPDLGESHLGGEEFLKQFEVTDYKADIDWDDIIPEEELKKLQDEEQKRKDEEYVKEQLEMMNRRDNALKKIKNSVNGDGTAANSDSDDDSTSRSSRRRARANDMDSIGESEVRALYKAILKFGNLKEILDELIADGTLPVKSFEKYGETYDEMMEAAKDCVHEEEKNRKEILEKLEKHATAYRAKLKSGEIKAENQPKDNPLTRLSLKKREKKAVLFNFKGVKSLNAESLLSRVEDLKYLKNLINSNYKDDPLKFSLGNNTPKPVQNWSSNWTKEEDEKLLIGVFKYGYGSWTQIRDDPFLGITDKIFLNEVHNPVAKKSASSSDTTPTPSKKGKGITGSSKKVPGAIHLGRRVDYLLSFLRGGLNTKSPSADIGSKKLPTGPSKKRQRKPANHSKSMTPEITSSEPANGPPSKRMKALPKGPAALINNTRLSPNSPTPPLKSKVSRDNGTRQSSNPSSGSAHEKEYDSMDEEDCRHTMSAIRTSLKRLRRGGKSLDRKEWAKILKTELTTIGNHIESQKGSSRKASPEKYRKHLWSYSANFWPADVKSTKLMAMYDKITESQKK

Sequence of Sialic acid-binding Ig-like lectin 9 (Homo sapiens) (Q9Y336 whole entry): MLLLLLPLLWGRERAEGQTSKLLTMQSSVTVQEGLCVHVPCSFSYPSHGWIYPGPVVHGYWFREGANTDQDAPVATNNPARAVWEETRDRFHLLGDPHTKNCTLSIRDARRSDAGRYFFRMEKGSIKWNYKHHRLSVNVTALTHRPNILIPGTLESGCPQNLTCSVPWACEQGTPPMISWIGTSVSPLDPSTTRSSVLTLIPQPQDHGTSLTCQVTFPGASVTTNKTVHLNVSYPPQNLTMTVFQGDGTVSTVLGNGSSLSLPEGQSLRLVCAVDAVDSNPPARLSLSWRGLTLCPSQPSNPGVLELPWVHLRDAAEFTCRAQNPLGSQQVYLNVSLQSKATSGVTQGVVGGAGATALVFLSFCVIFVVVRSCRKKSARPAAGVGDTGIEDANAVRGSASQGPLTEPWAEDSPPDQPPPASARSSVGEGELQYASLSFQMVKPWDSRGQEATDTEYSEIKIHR
Sequence of Protein translocase subunit SecA (Escherichia coli (strain K12)) (P10408 whole entry): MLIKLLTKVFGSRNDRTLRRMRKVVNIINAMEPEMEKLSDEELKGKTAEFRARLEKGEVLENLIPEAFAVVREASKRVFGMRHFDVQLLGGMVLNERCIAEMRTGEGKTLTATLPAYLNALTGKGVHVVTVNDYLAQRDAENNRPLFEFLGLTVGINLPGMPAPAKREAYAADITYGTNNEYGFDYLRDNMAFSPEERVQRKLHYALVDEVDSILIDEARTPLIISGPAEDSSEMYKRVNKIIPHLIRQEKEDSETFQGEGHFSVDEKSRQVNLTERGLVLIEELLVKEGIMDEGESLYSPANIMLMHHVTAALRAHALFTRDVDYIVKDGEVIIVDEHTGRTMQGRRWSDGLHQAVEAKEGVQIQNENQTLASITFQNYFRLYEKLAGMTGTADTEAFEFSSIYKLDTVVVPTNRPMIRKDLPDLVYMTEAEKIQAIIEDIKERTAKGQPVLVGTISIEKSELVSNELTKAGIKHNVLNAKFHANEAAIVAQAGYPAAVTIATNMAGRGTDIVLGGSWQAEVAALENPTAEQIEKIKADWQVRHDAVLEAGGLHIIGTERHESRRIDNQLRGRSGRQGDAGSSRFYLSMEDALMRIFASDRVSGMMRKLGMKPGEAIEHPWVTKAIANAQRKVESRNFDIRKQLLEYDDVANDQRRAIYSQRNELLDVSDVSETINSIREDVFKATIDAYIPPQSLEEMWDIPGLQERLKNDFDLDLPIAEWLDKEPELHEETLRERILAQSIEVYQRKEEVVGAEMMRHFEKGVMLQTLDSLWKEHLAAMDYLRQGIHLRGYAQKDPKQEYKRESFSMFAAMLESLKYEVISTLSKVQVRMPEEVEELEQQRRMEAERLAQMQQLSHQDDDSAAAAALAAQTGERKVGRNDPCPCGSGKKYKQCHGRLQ

Structure (SMILES)	Percent Effect [1] [%]	Percent Effect [2] [%]	Percent Effect [3] [%]	Percent Effect [4] [%]	Percent Effect [5] [%]	Percent Effect [6] [%]	Percent Effect [7] [%]	Percent Effect [8] [%]	Percent Effect [9] [%]	Percent Effect [10] [%]	Percent Effect [11] [%]
CCOc1ncccc1C(=O)NCCN(CC)C1CC1	-6.27	3.8	1.07	-1.89	-0.103	5.38	8.75	5.7	1.04	0	-23.1
Cc1ccc(-c2ncc(C(=O)NCCNC(=O)C(C)C)s2)c(C)c1	-2.93	5.41	-5.86	-1.89	-3.87	-2	2.52	15.8	4.43	11.1	-8.7
Cc1nc2c(c(NC3CC3)n1)CCN(C(=O)C(C)(C)O)CC2	-2.61	10.8	2.64	-8.96	-4.99	-0.319	28	23.3	3.24	7.69	-1.94
CN(Cc1nnc(C2CC2)n1C)C1CCN(CCc2cccs2)C1 (stereo not given)	-0.668	5.48	-3.64	3.02	8.33	0	15.5	-8.16	2.08	6.17	-3.22
CCNC(=O)c1nnc2ccc(N3CCOCC3)cc2n1	-7.02	-1.33	58.5	3.63	-6.09	-3.7	7.95	19.8	7.41	7.69	-13.2
